Results reported in PubChem BioAssay (NCI).
This is part of a sample that, as a whole, favours compounds with a hit. Of some 79,000 tested, about 15% had one in any assay. No stated cut-off is given here; in the data, active means growth inhibition above about 70%; inactive means the rest.

Experiments:
[1] = NCI Yeast Anticancer Drug Screen. Data for the rad50 strain (AID 155);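 further: 0% = growth of vehicle-only cultures of the same strain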; settings: S. cerevisiae rad50 strain growth inhibition; at 50.0 µM; hits give high values
Method in brief: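 DNA repair mutant yeast, compound exposure, growth read-out; inhibition is taken relative to vehicle.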

[2] = NCI Yeast Anticancer Drug Screen. Data for the mec2-1 strain (AID 157); settings: S. cerevisiae mec2-1 strain, at 50.0 µM, hits give high values
Method in brief: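 Vehicle-treated cultures served as reference for growth inhibition of compound-exposed mec2-1 yeast.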

[3] = NCI Yeast Anticancer Drug Screen. Data for the sgs1 mgt1 strain (AID 161);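 further: 0% = growth of cultures given vehicle only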; settings: S. cerevisiae sgs1 mgt1 strain, at 50.0 µM, hits give high values
Method in brief: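 Mutant yeast exposed to compound; growth scored against vehicle-only wells.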

[4] = NCI Yeast Anticancer Drug Screen. Data for the cln2 rad14 strain (AID 165);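 further: 0% = growth equal to vehicle treated cultures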; settings: S. cerevisiae cln2 rad14 strain, at 50.0 µM, hits give high values
Method in brief: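 Each compound was tested on cln2 rad14 yeast. Inhibition of growth was calculated against vehicle-exposed controls.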

[5] = NCI Yeast Anticancer Drug Screen. Data for the bub3 strain (AID 167); settings: S. cerevisiae bub3 mutant strain, at 50.0 µM, hits give high values
Method in brief: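 In this screen, a yeast mutant lacking normal mitotic checkpoint function is challenged with compound. Relative growth versus vehicle gives the inhibition value.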

[6] = NCI Yeast Anticancer Drug Screen. Data for the mlh1 rad18 strain (AID 175); settings: S. cerevisiae mlh1 rad18 strain growth inhibition; at 50.0 µM; hits give high values
Method in brief: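 Vehicle-treated cultures served as the reference for growth inhibition in a yeast strain carrying DNA damage repair alterations exposed to each compound.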

Measured: growth inhibition

Cc1ccc(NC(=O)Oc2ccc3ccccc3c2)cc1NC(=O)Oc1ccc2ccccc2c1
inactive: [1] 1.35% | [2] -19.4% | [3] -4.45% | [4] -86.5% | [5] 4.9% | [6] -1.85%

CC(=O)OCc1ccc2ccccc2c1
inactive: [1] -9.35% | [2] -29.7% | [3] -10.8% | [4] -3.2% | [5] -7.65% | [6] -14.7%

COc1nn(C)c(=O)c2cccnc12
inactive: [1] -2.05% | [2] 7.6% | [3] -3.1% | [4] -6.25% | [5] 12.6% | [6] 1.2%

Cc1nc2c(N3CCCCC3)ncnc2o1
inactive: [1] 7.3% | [2] -0.85% | [3] -6.15% | [4] -28.7% | [5] -13.8% | [6] 4.05%

CC(C)(C)C1CCCC(=O)C1 (stereo unspecified)
inactive: [1] 8.3% | [2] -5.15% | [3] 3.5% | [4] 10.3% | [5] 6.85% | [6] 3.15%

Cc1ccccc1NC(=O)C(=O)Cc1nc2ccccc2s1
inactive: [1] 14.8% | [2] -8.7% | [3] -1.5% | [4] 11.8% | [5] 9.15% | [6] 20.4%

NC1=NS(=O)(=O)Nc2nc(-c3ccc(Cl)cc3)c(-c3ccc(Cl)cc3)nc21
inactive: [1] -16.6% | [2] -17.2% | [3] -25% | [4] 3.45% | [5] -22% | [6] -24.8%

CN1C(CC(=O)c2ccccc2)CCCC1CC(O)c1ccccc1 (stereo unspecified)
inactive: [1] 13.9% | [2] 2.25% | [3] 25.4% | [4] 40.4% | [5] -2.4% | [6] 36.1%

O=C(CC(C(=O)c1ccsc1)c1cccs1)c1ccsc1 (stereo unspecified)
inactive: [1] -11.2% | [2] -19.2% | [3] 18.6% | [4] 24.5% | [5] 28.9% | [6] 3%

OC(C1CCCCC1)(C1CCC2(CCCCC2)CC1)C1CCCC2CCCCC21 (stereo unspecified)
inactive: [1] 29.9% | [2] 5% | [3] 30.9% | [4] 21.5% | [5] 1.35% | [6] 20.1%

COc1ccc2c(c1)C(O)C(NCc1ccccc1)C2 (stereo unspecified)
inactive: [1] -13.6% | [2] -7.75% | [3] -0.45% | [4] -9.9% | [5] 8.5% | [6] -8.55%

COc1ccc(/C=N/N2CCN(/N=C/c3ccc(OC)cc3)CC2)cc1
inactive: [1] 9.85% | [2] 9.7% | [3] 9.2% | [4] -6.1% | [5] 5.1% | [6] -5.35%

COC(=O)/C=C/c1ccc2c(c1)CCCC2
inactive: [1] 18.1% | [2] 15.1% | [3] 10.6% | [4] -8.7% | [5] 22.2% | [6] 24.4%

COC(=O)c1ccc(NC(C)=O)c([N+](=O)[O-])c1
inactive: [1] 3.35% | [2] -7.7% | [3] -11.4% | [4] -21.9% | [5] -26.1% | [6] 16.4%

CCN(CC)c1ccccc1-c1ccccc1
inactive: [1] 34.9% | [2] 20.1% | [3] 1.05% | [4] -58.6% | [5] 6.05% | [6] 20.1%

N#CC(C#N)SCc1ccccc1
inactive: [1] 17.1% | [2] 2.25% | [3] -5.4% | [4] 6.25% | [5] 9.3% | [6] 17.8%

O=C(NCP(=O)(c1ccccc1)c1ccccc1)OCc1ccccc1
inactive: [1] -50.2% | [2] -3.7% | [3] -25.9% | [4] 10.4% | [5] -12.5% | [6] 6.6%

c1ccc2c(c1)C(=C1c3ccccc3-c3ccccc31)c1ccccc1-2
inactive: [1] -6.4% | [2] -18.1% | [3] -0.3% | [4] -34.8% | [5] 6.85% | [6] -2.1%

CC1(C)CC(C#N)CC(C)(C)N1O
inactive: [1] 1.9% | [2] -0.75% | [3] 0.5% | [4] -20.9% | [5] -4.8% | [6] -0.95%

COc1ccc(C(=O)COC(C)(C)C)cc1
inactive: [1] -8.55% | [2] -28.2% | [3] -20% | [4] -2.7% | [5] -16.9% | [6] -22.1%

CCCCCCCCCCC(C(=O)O)C1(C(=O)O)CCC(=O)O1 (stereo unspecified)
inactive: [1] -15.7% | [2] -32.4% | [3] -5.8% | [4] 11.4% | [5] -9.4% | [6] -5.25%

CC(C)CC(CC(C)C)=NNC(N)=O
inactive: [1] 17.3% | [2] 23% | [3] 9.05% | [4] 18.9% | [5] 7% | [6] 24.4%

COc1ccc(Cc2ccc(OC)cc2)cc1
inactive: [1] -34.2% | [2] -5.3% | [3] 8.15% | [4] -9.15% | [5] 5.15% | [6] -15%

CC1=NN(C(=O)c2ccccc2O)C(=O)/C1=C/c1cccc([N+](=O)[O-])c1
inactive: [1] 47.8% | [2] 26.9% | [3] 37.1% | [4] 28.1% | [5] 61.1% | [6] 33.8%

O=C1CCCCc2ccccc21
inactive: [1] -39.1% | [2] -57.4% | [3] -7.95% | [4] -7% | [5] -25.1% | [6] -8.25%

O=C1CC2C(=O)N(Cc3ccccc3)C1C=C2S(=O)(=O)c1ccccc1 (stereo unspecified)
inactive: [1] -15.7% | [2] 21.6% | [3] 36.8% | [4] 4.25% | [5] -1.3% | [6] 4.9%

NS(=O)(=O)c1ccc(NC(=O)CC(=O)c2ccccc2)cc1
inactive: [1] -57.4% | [2] -32.7% | [3] -36% | [4] 0.35% | [5] -25.6% | [6] -38%

COC(=O)c1nc(N)nc(C(=O)OC)c1C(=O)c1cccnc1
inactive: [1] -15.2% | [2] -17.8% | [3] -0.35% | [4] -15.3% | [5] -4.7% | [6] 10.1%

Nc1ccc(Cl)cc1[N+](=O)[O-]
inactive: [1] 4.85% | [2] -3.75% | [3] 12.2% | [4] 25.1% | [5] -3.9% | [6] 15.8%

COc1cc2cc(c1Cl)NC(=O)/C=C/[C@]1(C)O[C@H]1[C@H](C)[C@@H]1C[C@@](O)(NC(=O)O1)[C@H](OC)C=C/C=C(\C)C2
inactive: [1] 20.2% | [2] 4.55% | [3] 12.1% | [4] 22.1% | [5] 20.5% | [6] 21.4%

O=C(Nc1cc([N+](=O)[O-])cc2c1[nH]c(=O)c1ccccc12)C(F)(F)F
inactive: [1] 26.2% | [2] -2.8% | [3] 10.8% | [4] -41.2% | [5] -7.4% | [6] -0.25%

CCOC(=O)C(NC(=O)OCc1ccccc1)C(=O)O (stereo unspecified)
inactive: [1] -22.9% | [2] -27.4% | [3] -14.3% | [4] 7.7% | [5] 5.35% | [6] -14.7%

CC(C)CCCC(C)C1CCC2C1CCC1C2CCC2(C)CCC(=O)CCC12C (stereo unspecified)
inactive: [1] 24.8% | [2] -2.85% | [3] -2.55% | [4] -17.8% | [5] 1.6% | [6] -4%

CN(C)CSC(=S)NCCNC(=S)SCN(C)C
inactive: [1] 1.6% | [2] -19.6% | [3] 24.8% | [4] 5.95% | [5] 4% | [6] -4.1%

CC(NC(=O)C1CCCN1C(=O)OCc1ccccc1)C(=O)O (stereo unspecified)
inactive: [1] -7.7% | [2] 31.1% | [3] -10.5% | [4] 2.1% | [5] -13.2% | [6] -19.6%

O=[N+]([O-])c1ccc(C2=Nc3ccccc3S(=O)C(c3ccccc3)C2)cc1 (stereo unspecified)
inactive: [1] 5.3% | [2] -27.3% | [3] 19.9% | [4] 3.45% | [5] 10.7% | [6] 20.6%

OC1(c2ccc(F)cc2)CCNCC1
inactive: [1] 21.5% | [2] -7.55% | [3] 33.9% | [4] 20.4% | [5] 19% | [6] 7.2%

COc1cc(-c2c3c(cc4c2OCO4)CC(O)C(C(=O)O)C3)cc(OC)c1OC (stereo unspecified)
inactive: [1] 40.9% | [2] -2.6% | [3] 0.4% | [4] 15.1% | [5] 1.75% | [6] 5.6%

CN(CC#N)[C@H]1CCC[C@]1(O)C#C[Si](C)(C)c1ccccc1
inactive: [1] 9.15% | [2] -19.8% | [3] 19.1% | [4] 30.9% | [5] 9.05% | [6] 1.55%

CNNC(=NS(=O)(=O)c1cc(C#N)c(NNC)cc1S)NNC
inactive: [1] 6.05% | [2] -3.95% | [3] -11.3% | [4] -36.5% | [5] -8.45% | [6] 12.3%

CCC1(c2ccccc2)NC(=O)N(N)C1=O (stereo unspecified)
inactive: [1] 0.4% | [2] 28.5% | [3] -8.8% | [4] 9.05% | [5] -0.75% | [6] 1.85%
